Measured values published in PubChem BioAssay (EPA / NIEHS).
“And” between values parts separate entries of the source, which are not always exact repeats. Equal values may be shown once. More than one record can exist for a structure, and the calls need not agree. The source made the active and inactive calls. How the source made its calls: active means hit-call score of the fitted dose curve at least 0.9, where 1 is the maximum; inactive means score below 0.9.

What follows are compounds tested on CD38, CD38 (gene 952) (assay: BSK_SAg_CD38: BioMAP Diversity Plus: SAg Assay for CD38 Biomarker Activity (AID 2283087)). Conditions: primary human HUVEC with PBMC; actives raise or lower the signal.
Method in brief: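 Measures CD38 on a human endothelial/PBMC co-culture driven by SEB and TSST-1, 24 h after compound exposure, using ELISA with fluorescence detection; DMSO defines baseline for bidirectional curve fitting.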

Question: How did the outcome turn out when `O=C(c1ccccc1)C1CCCCC1` was run?
Answer: inactive

Question: How did the outcome turn out when `S=C(S)NCCNC(=S)S.[Mn+2].[S-]C([S-])=NCCN=C([S-])[S-].[Zn+2]` was run?
Answer: inactive

Question: Which outcome does the source give for `OB(O)O` here?
Answer: inactive

Question: For `CCN(Cc1c(F)cccc1Cl)c1c([N+](=O)[O-])cc(C(F)(F)F)cc1[N+](=O)[O-]`, which AC50 is on record?
Answer: 8.9 µM (active)

Question: How did the outcome turn out when `CCCCC(CC)COC(=O)c1ccccc1C(=O)O` (configuration not stated) was run?
Answer: inactive

Question: With `c1ccc(Nc2ccccc2)cc1` as the compound, how does the outcome read?
Answer: inactive

Question: For `CCOC(=O)C(C)Oc1ccc(Oc2cnc3cc(Cl)ccc3n2)cc1` (configuration not stated), which outcome is on record?
Answer: inactive

Question: With `CC(C)CCCCCCc1ccc(O)cc1` as the compound, how does the AC50 read?
Answer: 8.61 µM (active)

Question: `N#CSCSc1nc2ccccc2s1` was tested. Which AC50 did it give?
Answer: 5.37 µM (active) and 5.56 µM (active)

Question: With `CCCN(CCC)c1c([N+](=O)[O-])cc(C(F)(F)F)c(N)c1[N+](=O)[O-]` as the compound, how does the outcome read?
Answer: inactive

Question: `O=C(O)c1ccccc1` was tested. Which outcome did it give?
Answer: inactive

Question: `O=C(O)C1(C(=O)Nc2ccc(Cl)cc2Cl)CC1` was tested. Which AC50 did it give?
Answer: 5.3 µM (active)

Question: How did the AC50 turn out when `CC(=O)S[C@@H]1CC2=CC(=O)CC[C@]2(C)[C@H]2CC[C@@]3(C)[C@@H](CC[C@@]34CCC(=O)O4)[C@H]12` was run?
Answer: 19.3 µM (active)

Question: With `CCCN(CCC)C(=O)SCC` as the compound, how does the outcome read?
Answer: inactive

Question: Which AC50 does the source give for `Cc1nn(C)c(Oc2ccccc2)c1C=NOCc1ccc(C(=O)OC(C)(C)C)cc1` here?
Answer: 5.76 µM (active)

Question: Which outcome does the source give for `CCCCOCCOCCOCc1cc2c(cc1CCC)OCO2` here?
Answer: inactive

Question: How did the outcome turn out when `CC1(C)C(C=C(Cl)Cl)C1C(=O)OCc1cccc(Oc2ccccc2)c1` (configuration not stated) was run?
Answer: inactive

Question: `CCOC(=O)C(C)Oc1ccc(Oc2nc3ccc(Cl)cc3o2)cc1` (configuration not stated) was tested. Which AC50 did it give?
Answer: 23.6 µM (active)

Question: `CCC(O)=C1C(=O)CC(C(=O)O)CC1=O` (configuration not stated) was tested. Which outcome did it give?
Answer: inactive

Question: Which outcome does the source give for `CCSC(=O)N(CC(C)C)CC(C)C` here?
Answer: inactive

Question: With `C[C@]12CC[C@@H]3c4ccc(O)cc4C[C@@H](CCCCCCCCCS(=O)CCCC(F)(F)C(F)(F)F)[C@H]3[C@@H]1CC[C@@H]2O` (some centres not stated) as the compound, how does the outcome read?
Answer: inactive

Question: `COC(=O)c1ccc(I)cc1S(=O)(=O)NC(=O)Nc1nc(C)nc(OC)n1` was tested. Which outcome did it give?
Answer: inactive

Question: `C#C[C@]1(O)CC[C@H]2[C@@H]3CCC4=CC(=O)CC[C@@H]4[C@H]3CC[C@@]21CC` was tested. Which outcome did it give?
Answer: inactive

Question: How did the outcome turn out when `CCOC(=O)c1ccc(O)cc1` was run?
Answer: inactive

Question: How did the outcome turn out when `c1ccc2[nH]c(-c3cscn3)nc2c1` was run?
Answer: inactive

Question: How did the outcome turn out when `CCNc1nc(N)nc(Cl)n1` was run?
Answer: inactive

Question: Which outcome does the source give for `CCCCOC(=O)C(C)Oc1ccc(Oc2ccc(C(F)(F)F)cn2)cc1` (configuration not stated) here?
Answer: inactive

Question: With `CCOC(=O)NCCOc1ccc(Oc2ccccc2)cc1` as the compound, how does the AC50 read?
Answer: 29.1 µM (active)

Question: For `CSC(=O)c1cccc2nnsc12`, which outcome is on record?
Answer: inactive

Question: What does the source list for `CC(C)(c1ccc(O)cc1)c1ccc(O)cc1`?
Answer: AC50: 13.8 µM (active); outcome: inactive

Each compound was assayed on CD40, CD40 (gene 958) (assay: BSK_SAg_CD40: BioMAP Diversity Plus: SAg Assay for CD40 Biomarker Activity (AID 2283088)). Conditions: primary human HUVEC with PBMC; actives raise or lower the signal.
Method in brief: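 Fluorescence ELISA read-out of CD40 from umbilical vein endothelium plus peripheral blood mononuclear cells, sampled 24 h after dosing. Values come from bidirectional curve fitting with DMSO as baseline.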

Question: For `O=C(c1ccccc1)C1CCCCC1`, which outcome is on record?
Answer: inactive

Question: `S=C(S)NCCNC(=S)S.[Mn+2].[S-]C([S-])=NCCN=C([S-])[S-].[Zn+2]` was tested. Which outcome did it give?
Answer: inactive

Question: With `OB(O)O` as the compound, how does the outcome read?
Answer: inactive

Question: For `CCN(Cc1c(F)cccc1Cl)c1c([N+](=O)[O-])cc(C(F)(F)F)cc1[N+](=O)[O-]`, which outcome is on record?
Answer: inactive

Question: How did the outcome turn out when `CCCCC(CC)COC(=O)c1ccccc1C(=O)O` (configuration not stated) was run?
Answer: inactive

Question: How did the outcome turn out when `c1ccc(Nc2ccccc2)cc1` was run?
Answer: inactive

Question: With `CCOC(=O)C(C)Oc1ccc(Oc2cnc3cc(Cl)ccc3n2)cc1` (configuration not stated) as the compound, how does the outcome read?
Answer: inactive

Question: Which AC50 does the source give for `CC(C)CCCCCCc1ccc(O)cc1` here?
Answer: 8.59 µM (active)

Question: For `N#CSCSc1nc2ccccc2s1`, which AC50 is on record?
Answer: 5.42 µM (active) and 6.26 µM (active)

Question: With `CCCN(CCC)c1c([N+](=O)[O-])cc(C(F)(F)F)c(N)c1[N+](=O)[O-]` as the compound, how does the AC50 read?
Answer: 28.9 µM (active)

Question: `O=C(O)c1ccccc1` was tested. Which outcome did it give?
Answer: inactive

Question: For `O=C(O)C1(C(=O)Nc2ccc(Cl)cc2Cl)CC1`, which outcome is on record?
Answer: inactive

Question: `CC(=O)S[C@@H]1CC2=CC(=O)CC[C@]2(C)[C@H]2CC[C@@]3(C)[C@@H](CC[C@@]34CCC(=O)O4)[C@H]12` was tested. Which AC50 did it give?
Answer: 20 µM (active)

Question: How did the outcome turn out when `CCCN(CCC)C(=O)SCC` was run?
Answer: inactive

Question: `Cc1nn(C)c(Oc2ccccc2)c1C=NOCc1ccc(C(=O)OC(C)(C)C)cc1` was tested. Which AC50 did it give?
Answer: 6.66 µM (active)

Question: How did the outcome turn out when `CCCCOCCOCCOCc1cc2c(cc1CCC)OCO2` was run?
Answer: inactive

Question: With `CC1(C)C(C=C(Cl)Cl)C1C(=O)OCc1cccc(Oc2ccccc2)c1` (configuration not stated) as the compound, how does the outcome read?
Answer: inactive

Question: With `CCOC(=O)C(C)Oc1ccc(Oc2nc3ccc(Cl)cc3o2)cc1` (configuration not stated) as the compound, how does the AC50 read?
Answer: 12 µM (active)

Question: How did the outcome turn out when `CCC(O)=C1C(=O)CC(C(=O)O)CC1=O` (configuration not stated) was run?
Answer: inactive

Question: How did the outcome turn out when `CCSC(=O)N(CC(C)C)CC(C)C` was run?
Answer: inactive

Question: With `C[C@]12CC[C@@H]3c4ccc(O)cc4C[C@@H](CCCCCCCCCS(=O)CCCC(F)(F)C(F)(F)F)[C@H]3[C@@H]1CC[C@@H]2O` (some centres not stated) as the compound, how does the outcome read?
Answer: inactive

Question: `COC(=O)c1ccc(I)cc1S(=O)(=O)NC(=O)Nc1nc(C)nc(OC)n1` was tested. Which outcome did it give?
Answer: inactive

Question: Which outcome does the source give for `C#C[C@]1(O)CC[C@H]2[C@@H]3CCC4=CC(=O)CC[C@@H]4[C@H]3CC[C@@]21CC` here?
Answer: inactive

Question: With `CCOC(=O)c1ccc(O)cc1` as the compound, how does the outcome read?
Answer: inactive

Question: How did the outcome turn out when `c1ccc2[nH]c(-c3cscn3)nc2c1` was run?
Answer: inactive

Question: `CCNc1nc(N)nc(Cl)n1` was tested. Which outcome did it give?
Answer: inactive

Question: `CCCCOC(=O)C(C)Oc1ccc(Oc2ccc(C(F)(F)F)cn2)cc1` (configuration not stated) was tested. Which outcome did it give?
Answer: inactive

Question: How did the AC50 turn out when `CCOC(=O)NCCOc1ccc(Oc2ccccc2)cc1` was run?
Answer: 14.5 µM (active)

Question: How did the outcome turn out when `CSC(=O)c1cccc2nnsc12` was run?
Answer: inactive

Question: How did the AC50 turn out when `CC(C)(c1ccc(O)cc1)c1ccc(O)cc1` was run?
Answer: 20.3 µM (active) and 5.31 µM (active)

Question: What about the outcome of the same compound?
Answer: inactive
